# Experimental data as given in PubChem BioAssay (NCI).
# Where “and” joins values, the source holds several entries; their conditions need not be identical. Identical values can stand only once. About 83,000 compounds went through this panel and 20% of them were active in at least one assay; those are over-represented in the sample as a whole.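 48-hour exposure, single concentration, 96-well plates; percent growth endpoint where 0 means no net growth. Active: below 10.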 A number with no mark means an inactive call. Calls of active or inactive are those of the source.
# Test system: MDA-MB-468 breast
# Experiment: NCI-60 one-dose screen, 48 h (100 = growth as untreated, 0 = no growth, -100 = all killed)
# Conditions: 10 µM unless noted
row,Structure (SMILES),growth
1,CCOC(=O)c1c(C)oc(C)c(C(=O)OCC)c1=O,103%
2,O=C1c2ccccc2OC=C(c2ccccc2)N1CCCCNc1ccc(F)cc1,76.3%
3,COc1ccc(C2=C/C(=C\c3ccccc3O)C(=O)N2Cc2ccccc2)cc1,53.7%
4,COc1cc2cc(Oc3ccc(NC(=O)c4ccccc4)cc3)c(C)nc2cc1OC,98.4%
5,CC(C)(C)c1cc(C[P+](c2ccccc2)(c2ccccc2)c2ccccc2)cc(C(C)(C)C)c1O,-2.61% (active)
6,CCCCCc1cc[n+](CC(=O)c2ccccc2)cc1,86.9% and 76%
7,Cc1c(O)c(=O)n(-c2ccccc2)n1C,105%
8,COc1ccc(-c2ccc3cc(C(=O)Nc4ccc(O)c(C(=O)/C=C/c5cc(OC)c(OC)c(OC)c5)c4)ccc3c2)cc1,82.2%
9,S=c1[nH]nc2sc3ccccc3n12,122%
10,COc1cc2cc(Oc3ccc(NC(=O)Nc4ccc(Cl)c(C(F)(F)F)c4)cc3)c(C)nc2cc1OC,-42.7% (active)
11,C=C(C)[C@@H]1CC[C@]2(C(=O)O)CC[C@]3(C)[C@H](CC[C@@H]4[C@@]5(C)C/C(=C/c6ccc(OC)cc6)C(=O)C(C)(C)[C@@H]5CC[C@]43C)[C@@H]12,0.722% (active)
12,Cc1c2cnccc2c(C)c2c1c1cc(C#N)ccc1n2C,-46.9% (active)
13,CCO/C=C1\SC(=S)N(c2cccc(C)c2)C1=O,102%
14,COc1ccc2c(c1)C(=O)/C(=C/c1ccc([N+](=O)[O-])o1)O2,-49.4% (active)
15,COc1cc(Cl)cc(-c2nn(C(=O)NS(=O)(=O)c3ccccc3)cc2-c2ccncc2)c1,89%
16,N#CC1=C(N)Oc2c(ccc3ccccc23)C1c1ccc([N+](=O)[O-])cc1 (stereo not drawn),90%
17,O=C1Nc2ccccc2/C1=C/C(=O)c1ccc(N2CCOCC2)cc1,85%
18,Nc1c(C(=O)Nc2cccc(Cl)c2)sc2nc3c(cc12)C(=O)CCC3,-10.6% (active)
19,CC1CCCCC[N+]12CCCC2 (stereo not drawn),99.4%
20,Fc1ccccc1CSc1ncnc2nc[nH]c12,97.6%
21,C(=C(\C1=NCCN1)n1cnc2ccccc21)/c1ccc2ccccc2c1,26.2%
22,O=C(O)c1cccc2c1Cc1cc([N+](=O)[O-])ccc1-2,113%

row,Structure (SMILES),growth
1,C[C@H]1[C@H](C)CC[C@]2(C(=O)OCCOCCOCC[P+](c3ccccc3)(c3ccccc3)c3ccccc3)CC[C@]3(C)C(=CC[C@@H]4[C@@]5(C)CC[C@H](OC(=O)C(Cl)Cl)C(C)(C)[C@@H]5CC[C@]43C)[C@H]12,-21.5% (active)
2,O=P(O)(O)OCC(O)CO (stereo not drawn),100%
3,CN(C)CC(C(=O)c1ccccc1)c1ccccc1 (stereo not drawn),-47.8% (active)
4,CC1CCN(CCCCCOc2ccc3oc4cc(Cl)ccc4c(=O)c3c2)CC1,57.7%
5,CN1C[C@@H](c2ccc(Cl)cc2)[C@]2(NC(=S)N(c3ccccc3)C2=O)[C@@]12C(=O)NC1C=CC(Br)=C[C@H]12 (stereo partly drawn),67.7%
6,CN(C)c1ccc2nc3ccc(=[N+](C)C)c([N+](=O)[O-])c-3sc2c1,0.864% (active)
7,COc1cccc(/C=C2\COc3ccc(O)c(O)c3C2=O)c1,-11.1% (active)
8,CC(=O)O[C@]1(C)C[C@H](O)[C@]2(O)C=CO[C@H](O[C@@H]3O[C@H](CO)[C@@H](O)[C@H](O)[C@H]3O)[C@@H]21,96.8%
9,Cc1nc(-n2[nH]c(=O)ccc2=O)sc1N=Nc1ccccc1,93.8%
10,O=C1c2ccccc2NC(c2cn(-c3ccccc3)nc2-c2cccnc2)N1Cc1ccccc1 (stereo not drawn),102%
11,N#Cc1c(-c2ccccc2)nc2c(c(-c3ccccc3)nn2-c2ccccc2)c1-c1ccc(O)cc1,38.3%
12,CC(=O)n1nc(C(=O)OC(C)C)c2cc(C)c(C)cc21,92.9%
13,C=CCOC(=O)C1=C(C)NC2=C(C(=O)CCC2)C1c1ccc(F)cc1 (stereo not drawn),92.3%
14,CCc1cccc(Cl)c1,113%
15,O=C(/C=C/c1ccc(Cl)cc1)c1cccc(OCCCOc2cccc(C(=O)/C=C/c3ccc(Cl)cc3)c2)c1,92.9%
16,CNCc1ccccc1CN(CC(=O)Nc1ccc2c(c1)CC1(C2)C(=O)Nc2ncccc21)C(=O)C(C)(C)C (stereo not drawn),107%
17,C=C(C=O)[C@@H]1CC=C(C=O)CC1,20.2%
18,CN1CCN(CCCOc2ccc3ncnc(Nc4ccc(Oc5cccc(F)c5)c(Cl)c4)c3c2)CC1,-66% (active)
19,COC(=O)C(=C\c1ccc2c(c1)OCO2)/C(=C/c1ccc2c(c1)OCO2)C(=O)OC,111%
20,CC/C(=C(\c1ccc(OCCN2CCCCCCC2)cc1)c1ccc(OC(=O)C2CCCCC2)cc1)c1ccc(Cl)cc1,114%
21,CCN(CC)CCCC(C)N(Cc1ccccc1)CC(O)c1ccc(Cl)cc1 (stereo not drawn),91.2% and 104%
22,CN(CCc1ccccn1)c1ccccc1,113%

row,Structure (SMILES),growth
1,COc1ccccc1C(C)=O,108% and 111%
2,CCCCOc1c(N)cccc1C(=O)OCCN(CC)CC,112%
3,COc1ccc(C2C(c3nn[nH]n3)=C(N)Oc3c2ccc2ccccc32)cc1 (stereo not drawn),43.8%
4,CNS(=O)(=O)c1cccc(-c2ccc3c4c(n(C)c(=O)c3c2)-c2ccccc2C4=O)c1,83.4%
5,Cc1cccc2c(=O)c3c(sc12)c(NCCCN)nc1ccccc13,-38.5% (active)
6,CC1=C(CCC(C)NCc2ccc(OCCCN3CCCCC3)cc2)C(C)(C)CCC1 (stereo not drawn),-92.7% (active)
7,O=C1Nc2ccc(Br)cc2C12CC(c1ccccc1)=NN2 (stereo not drawn),48.6%
8,CCCCN(C(=O)CC)c1ccccc1,106%
9,COc1ccc(N/N=C/c2c(-c3ccc(S(C)(=O)=O)cc3)nc3ccccn23)cc1,58.2%
10,CC(C)Sc1nc(-c2ccc(Br)cc2)c(C#N)c(N2CCCCC2)n1,93.9%
11,C=CCn1c(SCC(=O)Nc2cccc(C(=O)/C=C/c3ccc(OC)c(OC)c3)c2)nc2ccccc2c1=O,80.9%
12,CC(=O)Nc1ccc(Cl)cc1Cl,90.1%
13,CCOC(=O)c1cnc2cc(Cl)c(F)cc2c1Nc1cccc(NS(C)(=O)=O)c1,87.6%
14,COc1ccc2sc3c(NCCCN)nc4ccccc4c3c(=O)c2c1,48.6%
15,O=C(Cc1ccccc1)c1ccc(Cl)cc1,124%
16,CCCCCC(=O)OCCC1CCCCC1,99%
17,O=C1C2CC3C(CC2C(=O)[N]1[Sn]([c]1ccccc1)([c]1ccccc1)[c]1ccccc1)C1(Cl)C(Cl)=C(Cl)C3(Cl)C1(Cl)Cl (stereo not drawn),-83.1% (active)
18,N=c1sc(Cc2cc(Cl)ccc2Cl)cn1CC(=O)c1ccccc1,61.3%
19,CN1C(=O)N(C)C2Nn3c(s/c(=C\c4ccc(Cl)cc4Cl)c3=O)=NC21 (stereo not drawn),59%
20,COC(=O)C1=C(C(=O)ON)C2C=CC1(C(Cc1ccccc1)Nc1ccccc1)O2 (stereo not drawn),-45% (active)
21,CCOC(=O)C1C(=O)C=C(c2cnccn2)CC1c1ccc(OC)c(OC)c1 (stereo not drawn),108%
22,N#Cc1c(-c2ccccc2)nc(SCC2CO2)nc1N1CCOCC1 (stereo not drawn),55.9%

row,Structure (SMILES),growth
1,CCCCCCC(CCCC)COC(=O)c1ccc(Cl)cc1 (stereo not drawn),96.2%
2,C[n+]1cc2c3c(ccc2c2ccc4cc5c(cc4c21)OCO5)OCO3,-93.7% (active)
3,COc1ccc(-c2nc3sc(C4CC4)nn3c2/C=C2/C(=O)Nc3ccc(OC)cc32)cc1,23.3%
4,O=C(CSc1nnc(-c2ccc(Cl)cc2)o1)Nc1ccc(C(=O)/C=C/c2ccccc2)cc1,98.7%
5,COc1ccc(-c2cn[nH]c2-c2cc(OC)c(OC)c(OC)c2)cc1N,-13.3% (active) and -29.2% (active)
6,Cc1ccc(C(=O)/C(=C/c2ccc([N+](=O)[O-])cc2)SCc2ccc(Cl)cc2)cc1,72.9%
7,CNc1sc(S(=O)(=O)NC)nc1S(=O)(=O)c1ccc(C)cc1,86.3%
8,Cc1cc(C(=O)Nc2cc(Nc3ncccc3-c3ncnc4nc[nH]c34)ccc2F)cc(C(C)(C)C#N)c1,87.7%
9,ClCC(Cl)C1CCC(Cl)C(Cl)C1 (stereo not drawn),114%
10,CC1CC=CCC1C1OCC(C)(C)CO1 (stereo not drawn),105%
11,O=C(NNc1nc2cc(F)ccc2n2c(CN3CCC(O)C3)ccc12)c1cnccn1 (stereo not drawn),-17.3% (active)
12,O=C(Nc1ccccc1C(=O)NCC1CC1)c1cccs1,102%
13,NC(=O)c1ccc(N=C(N)N=C(N)N)cc1,84.5%
14,Cc1c(O)cc(-c2cnc(N/N=C/c3ccccc3)s2)c(O)c1C,61.6%
15,O=C1Nc2ccc(C(=O)O)cc2/C1=N/c1nnc(Sc2ccccc2)s1,105%
16,COc1ccc(/C=C(\C#N)c2ccc([N+](=O)[O-])cc2)c2ccccc12,84.7%
17,O=c1[nH]c2c(ccc3cnccc32)c2c1CCC2,-60.5% (active)
18,CCc1cc(Cl)c(OC)c(C(=O)NCC2CCCN2CC)c1O (stereo not drawn),77.1%
19,COc1cccc(-c2nc3sccn3c2-c2ccnc(NCCNS(=O)(=O)c3cccc(F)c3)c2)c1,25.6%
20,O=C(c1ccccc1)c1ccc(O)c2ncccc12,25.6%
21,COc1ccc(-c2nn(-c3ccc(S(C)(=O)=O)cc3)cc2/C=N/O)cc1,117%
22,CCCn1cnc2c(c1=N)C(c1ccc(F)cc1)c1sc3c(CC)cccc3c1O2 (stereo not drawn),-47.9% (active)
